For 16 compounds, inhibition results are on record in PubChem BioAssay AID743060 (The Scripps Research Institute Molecular Screening Center, 2013).

Molecules are shown by their SMILES.

This test in a line: T. brucei methionyl-tRNA synthetase enzyme inhibition – biochemical, radioactivity, round 1, late-stage follow-up (AID 743060). The conditions noted are these: purified enzyme, radiolabel aminoacylation, scintillation, 2 h; at 1 µM; stronger effect = higher value.
Consider `O=C(NCc1nc2ccccc2[nH]1)C1=C[C@H](c2ccc(Br)cc2)C[C@H](OCc2ccc(CO)cc2)O1`, for which the inhibition was determined as 50.3%.

As for `COc1ccccc1-n1c(SCC(=O)Nc2ccc(Cl)cc2)nc(O)c(Cc2ccccc2)c1=O`, the inhibition was 2.04%.

For `COc1ccc(NC(=O)C2CC(=O)n3c(nc4ccccc43)N2)cc1` (stereo unspecified), the inhibition was -18.5%.

On to `Cc1cccc(C(=O)NCCc2nc3ccccc3n2CCOc2ccccc2)c1`, for which the inhibition was 1.66%.

Take `CCN(CC)C(=O)C(=O)c1cn(CC(=O)Nc2ccccc2OC)c2ccccc12`: the inhibition was -7.03%.

With `O=C(NCc1nc2ccccc2[nH]1)C1=C[C@@H](C2CC2)C[C@@H](OCc2ccc(CO)cc2)O1`, the inhibition was 52.8%.

On to `O=C(CSc1nnc2c(n1)[nH]c1ccc(Br)cc12)NCc1ccccc1`, for which the inhibition was found to be 79.8%.

As to `O=C(CN1CCSC1=NCc1ccccc1)c1ccc(Cl)c(Cl)c1`, the inhibition was -1.95%.

`Cc1[nH]c2ccc(Br)cc2c(=O)c1CN1CCCCCC1`: the inhibition was 19.4%.

In the case of `Cc1ccc(C(=O)NCCc2nc3ccccc3[nH]2)cc1[N+](=O)[O-]`, the inhibition amounted to 35.7%.

In the case of `O=C(NCc1nc2ccccc2[nH]1)C1=C[C@@H](c2ccc(Br)cc2)C[C@@H](OCCCCO)O1`, the inhibition was 84.2%.

Regarding `C[C@H](O)[C@@H]1C(=O)N2CCc3c([nH]c4ccccc34)[C@@H]2C[C@@H]1N(C)Cc1ccc2c(c1)OCO2`, the inhibition was 1.98%.

With `CC(C)c1nc2ccc(C(=O)N(C)CCc3nc4ccc(F)cc4[nH]3)cc2o1`, the inhibition was -1.99%.

On to `CCOC(=O)N1CCC(Nc2c(Nc3ccc(F)cc3)c(=O)c2=O)CC1`, for which the inhibition worked out at 28.4%.

`Cn1c(CCNC(=O)c2ccc(Cl)cc2)nc2ccccc21`: the inhibition was 10.9%.

Turning to `O=C(Cn1cnc2ccccc21)Nc1cccc([N+](=O)[O-])c1`, the inhibition came to 44.9%.
